Assay outcomes (PubChem)
CYP2C9 inhib – inhibitors of human CYP2C9 | hit rate 20% among 96,000 | inhibition, % at 5 µM | P11712 | CYP2C9 Supersomes, luciferin-H conversion, luminescence;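 active = blocking of liver enzyme CYP2C9 beyond about 50% at 5 µM, limit read from the data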
PTK2B oligo ant – antagonists of human Pyk2 oligomerization; hit rate 0.83% among 99,000; Q293 cells, Pyk2 FERM NanoBiT luminescence; active compounds read low; Q14289; z-score (the deposit names both 25 µM and 10 µM);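 active = Z-score of -3 or lower, scaled per plate to the spread of control and sample wells; inactive = z-score above -3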;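 also: negative z-score means lost luminescence so less FERM oligomerization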
CYP2C19 inh – blocks human cytochrome P450 2C19; inhibition, % at 5 µM; CYP2C19 Supersomes, luciferin-H EGE luminescence, 30 min; hit rate 21% among 96,000; P33261; AID 778;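 active = CYP2C19 inhibition above a set limit at 5 µM in the primary screen, cut at about 50% in these data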;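 also: plate controls were negative control wells for no effect and 2.5 mM tranylcypromine positive control for full effect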
Target sequence (P33261 whole entry, looked up): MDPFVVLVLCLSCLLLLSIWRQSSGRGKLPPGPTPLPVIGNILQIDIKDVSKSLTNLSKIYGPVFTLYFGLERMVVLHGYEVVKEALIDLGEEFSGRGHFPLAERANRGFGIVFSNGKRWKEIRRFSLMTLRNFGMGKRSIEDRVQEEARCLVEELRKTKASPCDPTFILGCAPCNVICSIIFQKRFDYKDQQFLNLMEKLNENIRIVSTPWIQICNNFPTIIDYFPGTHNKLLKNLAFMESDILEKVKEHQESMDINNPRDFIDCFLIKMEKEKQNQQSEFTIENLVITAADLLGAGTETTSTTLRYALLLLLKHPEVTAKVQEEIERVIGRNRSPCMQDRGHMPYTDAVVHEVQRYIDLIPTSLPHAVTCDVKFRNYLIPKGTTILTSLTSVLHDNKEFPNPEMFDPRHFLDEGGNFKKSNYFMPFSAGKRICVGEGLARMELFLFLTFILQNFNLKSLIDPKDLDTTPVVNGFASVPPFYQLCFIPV
CYP2C19 activ – increases human CYP2C19 enzyme activity | 96,000 tested, under 10 active | AID 1025 | activation factor at 5 µM | P33261 | recombinant CYP2C19, luciferin-H EGE luminescence; active compounds read high; 0 = fully inhibited enzyme, 1 = untreated enzyme;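 active = activation factor of at least 2 at 5 µM in the primary screen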;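 also: 0 = wells with 2.5 mM tranylcypromine and 1 = vehicle-only wells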
CYP2C9 act – increases human cytochrome P450 2C9 activity; P11712; recombinant CYP2C9, luciferin-H conversion, luminescence; active compounds read high; factor 1 = untreated enzyme, 0 = blocked; activation factor at 5 µM; hit rate 1.4% among 96,000; AID 1024;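 active = activation factor of 2 or more for CYP2C9 at a 5 µM dose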;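 also: 0 = sulfaphenazole-blocked wells and 1 = vehicle-only wells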
An asterisk follows results filed as active; nt = no result given. This is a sample that favours compounds with a hit; in the whole collection about 28% have one here.

SMILES	CYP2C9 inhib	PTK2B oligo ant	CYP2C19 inh	CYP2C19 activ	CYP2C9 act
CCC(Sc1nc2c(c(=O)n1CC)SC(C)C2)C(=O)OC (stereo unspecified)	56*	nt	26	0.7	0.4
Cc1nc2ccccc2c(=O)n1/N=C/c1c(O)ccc2oc3c(c12)CCCC3	77*	0.76	13	0.9	0.2
CCCN1C(=O)/C(=C/c2ccco2)SC1=Nc1ccc(OC)cc1	28	-1.3	10	0.9	0.7
CCN1C(=O)C(Cc2nc3ccccc3c(=O)n2C)c2ccccc21 (stereo unspecified)	60*	-1.1	57*	0.4	0.4
O=C(O)c1ccc(F)c(S(=O)(=O)Nc2ccccc2Cl)c1	-2	0.7	1	1	1
O=C(CN1NS(=O)(=O)c2ccccc2C1=O)Nc1ccccc1OC(F)F	34	-0.14	13	0.9	0.7
O=C(Cc1n[nH]c(=O)c2ccccc12)OCC(=O)c1ccc2c(c1)OCCO2	66*	0.44	3	1	0.3
CC(=O)C1C(c2ccccc2OC(F)F)NC(=O)NC1(O)C(F)(F)F (stereo unspecified)	14	nt	1	1	0.9
Cc1ccccc1N1CCN(S(=O)(=O)c2ccc3oc(=O)ccc3c2)CC1	80*	-0.63	41	0.6	0.2
C=CCn1c(C(C)NC(=O)COC)nc2ccccc21 (stereo unspecified)	16	nt	10	0.9	0.8
C=CCn1c(Cc2cccs2)nnc1SCC(=O)NCc1ccco1	65*	0.38	32	0.7	0.3
C=CCSc1nc(N)c(C(=O)Nc2ccccc2OC)cc1C(=O)Nc1ccccc1	61*	1.1	-12	1.1	0.4
O=C1CC(C(=O)Nc2ccc(F)c(Cl)c2)N=C(N2CCCCC2)N1 (stereo unspecified)	10	0.97	7	0.9	0.9
CCOC(=O)c1nc[nH]c1C	-2	0.88	0	1	1
CC1(O)c2ccccc2C(=O)N1Cc1ccccc1 (stereo unspecified)	17	-0.2	85*	0.1	0.8
CC(C)(C)n1nc(-c2ccc(Cl)cc2)c2c(N)ncnc21	13	-0.65	59*	0.4	0.9
N#CCSc1nnc(-c2ccccc2O)n1CCc1ccccc1	-10	-0.81	41	0.6	1.1
CCCSc1nnc(NC(=O)Nc2ccc(F)cc2)s1	29	-1.7	15	0.9	0.7
COc1cccc(C2C(C(=O)c3sc(C)nc3C)=C(O)C(=O)N2CCN(C)C)c1OC (stereo unspecified)	-5	nt	2	1	1.1
O=c1cc(N2CCC3(CC2)OCCO3)[nH]c(=O)n1-c1ccc(Br)cc1	nt	-0.06	nt	nt	nt
COc1cccc2c(=O)n(CC(=O)N3CCCCC3)ccc12	-24	nt	26	0.7	1.2
COc1ccc(NC(=O)Cc2cccs2)c(OC)c1	10	-0.57	79*	0.2	0.9
COC(=O)c1ccccc1NC(=O)CN(c1cc(OC)ccc1OC)S(C)(=O)=O	98*	-0.06	91*	0.1	0
CCCCN(C)CCNC(=O)c1c[nH]c2ccc(S(=O)(=O)N(CC)CC)cc2c1=O	32	0.22	5	0.9	0.7
COc1ccc(C(c2sc3nc(C)nn3c2O)N2CCC(O)CC2)cc1OC (stereo unspecified)	-10	nt	-4	1	1.1
SMILES	CYP2C9 inhib	PTK2B oligo ant	CYP2C19 inh	CYP2C19 activ	CYP2C9 act
Cc1ccc(-c2nc3cnccn3c2Nc2ccc3c(c2)OCO3)o1	82*	nt	97*	0	0.2
Cc1ccc([N+](=O)[O-])cc1N/C=C/C(=O)c1ccco1	51*	-0.3	17	0.8	0.5
O=C(C1CCCN(S(=O)(=O)c2cccc3nonc23)C1)N1CCN(c2ccccc2)CC1 (stereo unspecified)	60*	0.18	60*	0.4	0.4
COCCNC(C)C(=O)Nc1ccc(Br)cc1 (stereo unspecified)	0	-0.84	17	0.8	1
CCN(CC)S(=O)(=O)c1ccc2oc(C(=O)N3CCCCCC3)c(C)c2c1	56*	-0.04	3	1	0.4
CCOc1ccccc1N1CCN(C(=O)C(Sc2ccccc2)c2ccccc2)CC1 (stereo unspecified)	42	-1.5	51*	0.5	0.6
COc1ccc(NC(C)C(=O)Nc2ccc(C#N)cc2)cc1Cl (stereo unspecified)	98*	0.57	100*	0	0
COc1ccc(NC(=O)CNc2cccc(C#N)c2)cc1Cl	17	-0.55	48	0.5	0.8
Cc1ccc(S(=O)(=O)N2c3cc(C)ccc3OCC2C(C)(C)C)cc1 (stereo unspecified)	50*	-0.57	4	1	0.5
CCc1ccc(-c2cn(-c3nc(C)cc(C)n3)c(=N)o2)cc1	23	-0.55	59*	0.4	0.8
